According to PubChem BioAssay AID1159580 (chemical genetic matrix, 2015):
Values joined by “and” are separate entries in the source; they are usually repeats but may differ in a detail not shown here. Equal values may be shown once. The campaign covered roughly 5,500 compounds. About 2,000 (36%) were called active. Roughly 18% stayed inconclusive and do not appear here. Cut-off read from the data, not from the text of the source: active = normalized growth mostly below about 0.91 (no sharp cut-off); inconclusive = no clear call, values can overlap the other calls; inactive = mostly above about 0.92. The list shows a part of the results.

Assay: chemical genetic growth profiling, strain panel (AID 1159580);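 note: tested at 20 µM; growth read once vehicle control cultures reached saturation at 30 °C; 1 = growth at the plate median or of vehicle wells; lower values mean less growth of the strain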
Settings: S. cerevisiae deletion strains, growth OD

Measured: normalized growth

Cc1ncc(CNC(=O)N(CCCl)N=O)c(N)n1
inactive: locus YAL013W, strain DEP1, stronger effect = lower value 1.01 and 1 | locus YAL021C, strain ccr4, stronger effect = lower value 0.948 | locus YAL026C, strain drs2, stronger effect = lower value 1.02 | locus YAL030W, strain snc1, stronger effect = lower value 1.01 | locus YAL040C, strain CLN3, stronger effect = lower value 0.981 | locus YBL061C, strain skt5, stronger effect = lower value 1.01 | locus YBR009C, strain hhf1, stronger effect = lower value 0.992 | locus YBR021W, strain FUR4, stronger effect = lower value 0.994 | locus YBR023C, strain chs3, stronger effect = lower value 1 | locus YBR171W, strain sec66, stronger effect = lower value 1.02 | locus YBR229C, strain ROT2, stronger effect = lower value 1.03 | locus YBR231C, strain swc5, stronger effect = lower value 1.03 | locus YBR279W, strain paf1, stronger effect = lower value 1 | locus YCL011C, strain gbp2, stronger effect = lower value 1 | locus YCL016C, strain dcc1, stronger effect = lower value 0.978 | locus YCL029C, strain bik1, stronger effect = lower value 0.985 | locus YCL061C, strain MRC1 (second series), stronger effect = lower value 1 | locus YCL061C, strain MRC1, stronger effect = lower value 0.999 | locus YCL069W, strain vba3, stronger effect = lower value 1.01 | locus YCR088W, strain abp1, stronger effect = lower value 1.01 | locus YDL005C, strain med2, stronger effect = lower value 1.01 | locus YDL035C, strain GPR1, stronger effect = lower value 1 | locus YDL040C, strain nat1, stronger effect = lower value 1.02 | locus YDL074C, strain BRE1, stronger effect = lower value 1.02 | locus YDL101C, strain DUN1, stronger effect = lower value 1.01 | locus YDL134C, strain PPH21, stronger effect = lower value 1.03 | locus YDL185W, strain tfp1, stronger effect = lower value 0.985 | locus YDL192W, strain arf1, stronger effect = lower value 0.997 | locus YDR001C, strain nth1, stronger effect = lower value 1.01 | locus YDR069C, strain doa4, stronger effect = lower value 1.02 | locus YDR101C, strain arx1, stronger effect = lower value 0.983 | locus YDR137W, strain rgp1, stronger effect = lower value 1.04 | locus YDR150W, strain NUM1, stronger effect = lower value 1.03 and 0.998 | locus YDR159W, strain sac3, stronger effect = lower value 1.08 | locus YDR162C, strain NBP2, stronger effect = lower value 1 | locus YDR195W, strain ref2 0.993 | locus YDR297W, strain sur2, stronger effect = lower value 1.02 | locus YDR318W, strain mcm21, stronger effect = lower value 1 | locus YDR334W, strain swr1, stronger effect = lower value 1.02 | locus YDR335W, strain msn5, stronger effect = lower value 1.01 | locus YDR363W, strain ESC2, stronger effect = lower value 1 | locus YDR388W, stronger effect = lower value 0.986 | locus YDR392W, strain spt3, stronger effect = lower value 0.917 | locus YDR502C, strain sam2, stronger effect = lower value 0.99 | locus YEL003W, strain gim4, stronger effect = lower value 1.01 | locus YEL037C, strain rad23, stronger effect = lower value 1.01 | locus YEL061C, strain CIN8 (second series), stronger effect = lower value 1.01 | locus YEL061C, strain CIN8, stronger effect = lower value 1.02 | locus YER002W, strain NOP16, stronger effect = lower value 1 | locus YER015W, strain faa2, stronger effect = lower value 0.982 | locus YER016W, strain bim1, stronger effect = lower value 1.02 | locus YER110C, stronger effect = lower value 0.979 | locus YER111C, strain swi4, stronger effect = lower value 1.01 | locus YER155C, strain BEM2 (second series), stronger effect = lower value 1.03 | locus YER155C, strain BEM2, stronger effect = lower value 1 | locus YER167W, strain BCK2, stronger effect = lower value 1.01 | locus YFR010W, strain ubp6, stronger effect = lower value 1.01 | locus YGL078C, strain dbp3, stronger effect = lower value 0.991 | locus YGL086W, strain mad1, stronger effect = lower value 1 | locus YGL167C, strain pmr1, stronger effect = lower value 1 | locus YGL173C, strain kem1, stronger effect = lower value 1.01 | locus YGL227W, strain vid30, stronger effect = lower value 1.01 | locus YGL240W, strain doc1, stronger effect = lower value 1.01 | locus YGL248W, strain PDE1, stronger effect = lower value 1.02 | locus YGL253W, strain hxk2, stronger effect = lower value 1.01 | locus YGR078C, strain PAC10, stronger effect = lower value 1.01 | locus YGR135W, strain pre9, stronger effect = lower value 1 | locus YGR229C, strain SMI1, stronger effect = lower value 0.994 | locus YGR252W, strain gcn5, stronger effect = lower value 0.976 | locus YHR013C, strain ard1, stronger effect = lower value 1 | locus YHR027C, strain rpn1, stronger effect = lower value 1.04 | locus YHR030C, strain SLT2, stronger effect = lower value 1.02 and 0.958 | locus YHR079C, strain IRE1 (second series), stronger effect = lower value 0.984 | locus YHR079C, strain IRE1, stronger effect = lower value 0.957 | locus YHR094C, strain hxt1, stronger effect = lower value 0.989 | locus YHR129C, strain ARP1, stronger effect = lower value 1.02 | locus YHR142W, strain chs7, stronger effect = lower value 1.01 | locus YHR200W, strain rpn10, stronger effect = lower value 0.988 | locus YIL066C, strain RNR3, stronger effect = lower value 1.02 | locus YIL073C, strain SPO22, stronger effect = lower value 0.994 | locus YIL125W, strain kgd1, stronger effect = lower value 0.995 | locus YIR030C, strain dcg1, stronger effect = lower value 0.987 | locus YJL092W, strain hpr5, stronger effect = lower value 0.978 | locus YJL095W, strain BCK1 (second series), stronger effect = lower value 1.03 | locus YJL095W, strain BCK1, stronger effect = lower value 0.999 and 0.951 | locus YJL115W, strain asf1, stronger effect = lower value 1.01 | locus YJL129C, strain trk1, stronger effect = lower value 1.03 | locus YJL134W, strain LCB3, stronger effect = lower value 1.02 | locus YJL154C, strain vps35, stronger effect = lower value 1.01 | locus YJL164C, strain tpk1, stronger effect = lower value 0.988 | locus YJL166W, strain qcr8, stronger effect = lower value 1.01 | locus YJL168C, strain set2, stronger effect = lower value 0.99 | locus YJL187C, strain SWE1 (second series), stronger effect = lower value 1.02 | locus YJL187C, strain SWE1, stronger effect = lower value 0.993 | locus YJR043C, strain POL32, stronger effect = lower value 0.902 | locus YJR066W, strain TOR1, stronger effect = lower value 0.901
